# Reference: PubChem BioAssay
# Where “and” joins values, the source holds several entries; their conditions need not be identical. Equal entries are not always repeated. Calls of active or inactive are those of the source.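 Rule for the calls, unless noted: active = visually confirmed hit in the image check and inhibition above 20%; inconclusive = visually confirmed hit but inhibition not above 20%; inactive = no visual hit in the image check.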
# What was measured:
# [1] = inhibitors of TNFa-induced NFkB p65 translocation, primary screen, imaging, HUVEC, MLSMR starter and 10KST1 sets (AID 438;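 active = inhibition above 20% together with a positive visual image hit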;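 note: compound added about 3h40 before a 20 min TNFalpha stimulation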;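 for inhibition: signal is the nuclear over cytoplasmic p65 intensity ratio per well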); settings: HUVEC TNFa-induced p65 nuclear translocation; cell count: measured here: nuclei count (cytotoxicity indicator), at 2.08 µM; inhibition: at 2 µM, stronger effect = higher value, 0% TNFa-plus-vehicle, 100% no-TNFa wells
# [2] = inhibitors of E-selectin induction by TNFa, primary screen, imaging, HUVEC, immunofluorescence, MLSMR starter and 10KST1 sets (AID 487); settings: HUVEC TNFalpha-induced E-selectin immunofluorescence imaging, at 2 µM; inhibition: stronger effect = higher value; nuclei count: measured here: cell number, toxicity;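 for inhibition: signal is fraction of cell area covered by stained E-selectin grains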;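 for nuclei count: 100% = median nuclei count of all wells on the same plate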
# [3] = DUSP6 inhibitors restoring Erk phosphorylation by chemical complementation, primary imaging in DUSP6-transfected HeLa (AID 609;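 active = compounds giving at least 50% inhibition in the cell-based MKP-3 phosphatase rescue imaging test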;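 for inhibition: phospho-Erk level distribution per well compared with pooled transfected vehicle control wells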); settings: HeLa MKP-3 transfected, phospho-Erk imaging KS statistic, at 10 µM, cells stimulated with TPA for 15 min
# [4] = target: Dual specificity protein phosphatase 6 (Homo sapiens) (UniProt Q16828); experiment: as above; settings: HeLa MKP-3 transfected, phospho-Erk imaging KS statistic; at 10 µM; stronger effect = higher value; cells stimulated with TPA for 15 min
# Sequence of Dual specificity protein phosphatase 6 (Homo sapiens) (Q16828 whole entry, looked up): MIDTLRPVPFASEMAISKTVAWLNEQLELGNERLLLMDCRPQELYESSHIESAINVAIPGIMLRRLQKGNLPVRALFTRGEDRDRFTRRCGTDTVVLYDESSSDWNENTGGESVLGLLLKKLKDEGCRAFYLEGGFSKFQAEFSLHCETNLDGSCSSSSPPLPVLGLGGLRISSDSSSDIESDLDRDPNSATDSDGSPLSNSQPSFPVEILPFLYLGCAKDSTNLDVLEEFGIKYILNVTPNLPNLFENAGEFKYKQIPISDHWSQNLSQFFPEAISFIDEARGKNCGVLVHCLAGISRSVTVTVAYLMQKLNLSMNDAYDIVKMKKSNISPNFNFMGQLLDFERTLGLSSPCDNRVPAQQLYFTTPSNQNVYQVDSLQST
# [5] = target: Voltage-gated potassium channel subunit beta-2 (Rattus norvegicus) (UniProt P62483); experiment: KvBeta enzyme negative modulators, primary screen, biochemical, NADPH fluorescence (AID 622;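 active = fluorescence slope higher than the sample average by over 3 SD, cut at about -0.22 in these data, passing the limit was not always enough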;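 note: slope of raw intensity against log time taken from 70 to 1610 s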); settings: recombinant KvBeta, 4-cyanobenzaldehyde reduction, at 10 µM, stronger effect = higher value
# Sequence of Voltage-gated potassium channel subunit beta-2 (Rattus norvegicus) (P62483 whole entry, looked up): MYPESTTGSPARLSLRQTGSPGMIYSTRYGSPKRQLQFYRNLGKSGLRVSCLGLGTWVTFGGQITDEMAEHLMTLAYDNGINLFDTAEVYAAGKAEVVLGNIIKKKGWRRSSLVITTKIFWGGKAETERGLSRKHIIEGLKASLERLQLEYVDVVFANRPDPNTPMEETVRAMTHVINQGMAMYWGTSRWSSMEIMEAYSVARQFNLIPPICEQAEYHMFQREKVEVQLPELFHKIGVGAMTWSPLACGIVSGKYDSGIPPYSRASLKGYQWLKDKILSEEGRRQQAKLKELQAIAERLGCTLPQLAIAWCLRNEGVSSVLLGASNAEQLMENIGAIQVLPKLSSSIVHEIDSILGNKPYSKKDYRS
# [6] = target: Voltage-gated potassium channel subunit beta-2 (Rattus norvegicus) (UniProt P62483); experiment: KvBeta positive modulators, primary screen, biochemical, NADPH fluorescence (AID 623;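 active = NADPH fluorescence slope more negative than the mean of all samples by about 3 SD, 99.7% confidence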;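 note: fluorescence intensity change per second fitted from 20 to 320 s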); settings: Recombinant KvBeta, NADPH fluorescence decrease slope, 10 min; at 10 µM; stronger effect = lower value
# [7] = target: Muscarinic acetylcholine receptor M4 (Homo sapiens) (UniProt P08173); experiment: compounds altering M4/GIRK thallium flux, either direction, primary screen, M4 allosteric agonist project, cell-based, HEK293 M4/GIRK, BTC-AM (AID 625;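 active = fluorescence slope after compound addition differing from the mean of all tested samples at 99.7% confidence, mostly higher but some lower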;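 note: thallium influx through GIRK channels coupled to M4 in HEK293 cells with BTC-AM dye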); settings: at 10 µM, actives lie on both sides
# Sequence of Muscarinic acetylcholine receptor M4 (Homo sapiens) (P08173 whole entry, looked up): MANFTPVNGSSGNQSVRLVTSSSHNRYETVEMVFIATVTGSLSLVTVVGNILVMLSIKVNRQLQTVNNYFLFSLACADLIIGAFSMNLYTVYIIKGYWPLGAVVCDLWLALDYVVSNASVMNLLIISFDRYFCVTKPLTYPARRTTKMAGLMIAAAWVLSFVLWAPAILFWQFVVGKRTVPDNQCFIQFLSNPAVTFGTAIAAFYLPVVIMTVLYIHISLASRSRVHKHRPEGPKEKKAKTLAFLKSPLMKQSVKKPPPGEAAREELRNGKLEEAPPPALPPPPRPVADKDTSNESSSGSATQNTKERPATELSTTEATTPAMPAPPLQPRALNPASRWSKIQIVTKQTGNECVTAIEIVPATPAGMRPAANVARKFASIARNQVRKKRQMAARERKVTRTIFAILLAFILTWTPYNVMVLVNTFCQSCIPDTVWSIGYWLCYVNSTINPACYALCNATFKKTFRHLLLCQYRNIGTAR
# [8] = inhibitors of larval lipid processing in zebrafish, primary screen, whole organism, PED6 fluorescence, gall bladder and intestine (AID 686;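 active = a full or partial loss of lipid-probe fluorescence in the fish gall bladder, intestine or both, judged by eye; inactive = no fluorescence loss, or compound toxic to the fish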;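 note: larvae 5 to 7 days old with five fish per well; signal comes from phospholipase A2 cleavage of quenched PED6 carried via bile; overnight exposure to compound and PED6 before scoring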); settings: Zebrafish larvae PED6 lipid processing, fluorescence scoring; screened at 20 µM (by protocol)
# [9] = inhibitors of Chlamydomonas gravitaxis, primary screen, whole organism, Chlamydomonas reinhardtii, WT vs cilia-less mutant, absorbance, 96-well (AID 463189;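 active = inhibition at or above 50% relative to wild type and mutant plate controls; inactive = inhibition below 50%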;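 note: 0% = wild type cc124 cells in DMSO and 100% = ciliumless bld1 mutant cells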); settings: OD600 absorbance, 2 days, at 10 µM, stronger effect = higher value
# [10] = target: Alpha-2C adrenergic receptor (Homo sapiens) (UniProt P18825); experiment: modulators of alpha2C/GIRK thallium flux, primary screen, cell-based, HEK293 alpha2C/GIRK1/2 (AID 624;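 active = fluorescence slope after compound addition differing from the mean of all screened samples at 99.7% confidence, in either direction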;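 note: slope of fluorescence ratio to pre-addition baseline per second over 15 to 24 s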); settings: thallium flux BTC fluorescence, at 10 µM, actives lie on both sides
# Sequence of Alpha-2C adrenergic receptor (Homo sapiens) (P18825 whole entry, looked up): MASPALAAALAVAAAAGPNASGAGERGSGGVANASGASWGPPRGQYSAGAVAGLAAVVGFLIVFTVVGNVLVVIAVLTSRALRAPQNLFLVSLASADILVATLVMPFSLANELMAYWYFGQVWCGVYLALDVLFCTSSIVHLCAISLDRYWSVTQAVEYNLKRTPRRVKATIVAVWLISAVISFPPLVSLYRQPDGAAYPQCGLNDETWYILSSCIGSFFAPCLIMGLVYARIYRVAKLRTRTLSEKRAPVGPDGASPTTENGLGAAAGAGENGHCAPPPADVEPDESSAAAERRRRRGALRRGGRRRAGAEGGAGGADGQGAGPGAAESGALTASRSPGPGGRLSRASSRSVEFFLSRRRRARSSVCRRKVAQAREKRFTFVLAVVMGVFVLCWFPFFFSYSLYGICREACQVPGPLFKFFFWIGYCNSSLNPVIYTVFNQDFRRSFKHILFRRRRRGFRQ
# [11] = inhibitors of mutant huntingtin aggregation, primary screen, imaging, exon1htt(103Q)mCFP cells, high-content imaging (AID 483;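 active = visual image review flags a hit and inhibition of aggregation exceeds 20%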;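 note: compound exposure lasted 3 days before fixation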;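 for nuclei count: percent of the per-plate median nuclei count of sample wells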); settings: exon1htt(103Q)mCFP cell line, aggregate imaging, at 2 µM; inhibition of aggregation: stronger effect = higher value; nuclei count: measured here: cell count, toxicity
# [12] = inhibitors of Sendai virus-induced IRF3 signaling, primary screen, TLR/RLR signaling modifier project, cell-based, Sendai virus stimulus, luciferase, 10K MLSCN set (AID 602276;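 active = inhibition at or above 50% at 10 µM; inactive = inhibition below 50%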;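 note: firefly luciferase from ISG56 promoter only with Renilla not read in this screen; 0% = Sendai virus plus DMSO and 100% = medium plus DMSO without virus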); settings: HEK293 RL24 IRF3 luciferase reporter, at 10 µM, stronger effect = higher value
# [13] = inhibitors of poly I:C-induced TLR3 signaling, primary screen, cell-based, poly I:C stimulus, luciferase, 10K MLSCN set (AID 602277;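 active = inhibition of the reporter signal at or above 50%; inactive = inhibition below 50%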); settings: HEK293-TLR3 RL24 IRF3 luciferase reporter, at 10 µM, stronger effect = higher value
# [14] = measured here: cell density z-score
# [15] = measured here: nuclear c-Myc green intensity z-score
# [16] = measured here: nuclear pErk red intensity z-score, stronger effect = higher value
SMILES,cell count [1],inhibition [1],inhibition [2],nuclei count [2],"z-score [3, 14]","z-score [3, 15]","z-score [3, 16]",inhibition [4],fluorescence slope [5],NADPH fluorescence slope [6],fluorescence slope [7],outcome [8],inhibition [9],slope [10],inhibition of aggregation [11],nuclei count [11] [%],inhibition [12],inhibition [13]
CCCc1nc(NC2CCCCC2)c(C#N)c2c1COC(C)(C)C2,517,-11.1% (inactive),-55.9% (inactive),114%,-0.306,-0.0962,-0.825,-3.95% (inactive),-0.492 (inactive),-6.5e-05 (inactive),0.00613 (inactive),inactive,-12.9% (inactive),–,–,–,–,–
CCCCc1c(C)c2ccc(OCC(C)=O)cc2oc1=O,647,-10% (inactive),51.6% (inactive),90.6%,-2.59,0.867,-5.29,47.6% (inactive),-0.472 (inactive),-3.8e-05 (inactive),0.00708 (inactive),inactive,-0.273% (inactive),–,–,–,–,–
CCOC(=O)c1c(C)[nH]c(/C(C)=N/O)c1C,668,-10.2% (inactive),-400% (inactive),161%,-0.0773,-1.42,-0.664,1.12% (inactive),-0.526 (inactive),-3.4e-05 (inactive),0.00562 (inactive),inactive,87.2% (active),–,–,–,–,–
CCCSc1nnc2n(C)c(=O)c3c4c(sc3n12)CCC4,376,-2.9% (inactive),-11.1% (inactive),83.1%,-0.271,-0.0406,0.896,9.42% (inactive),-0.501 (inactive),-7.9e-05 (inactive),0.00582 (inactive),inactive,62% (active),–,–,–,–,–
Cn1c(=O)c2c(nc(NCC(O)CO)n2CCc2ccccc2)n(C)c1=O (stereo unspecified),693,2% (inactive),-108% (inactive),172%,0.322,-1.96,-0.0564,19.8% (inactive),-0.483 (inactive),-1e-05 (inactive),0.00665 (inactive),inactive,24.7% (inactive),–,–,–,–,–
CC(C)(C)c1nnc2sc(SCC(=O)c3ccccc3)nn2c1=O,619,3.4% (inactive),-55% (inactive),105%,-1.21,-0.101,1.16,-7.67% (inactive),-0.455 (inactive),-6.8e-05 (inactive),0.00537 (inactive),inactive,11.5% (inactive),–,–,–,–,–
CC1(C)Cc2c(c(-c3ccccc3)[nH]c(=O)c2C#N)CS1,499,-15.7% (inactive),-47.8% (inactive),131%,1.65,-1.74,-0.608,14.7% (inactive),-0.426 (inactive),-2.8e-05 (inactive),0.0044 (inactive),inactive,-6.24% (inactive),–,–,–,–,–
O=C(NC1CCCCC1)Nn1c(-c2ccccc2)nc2ccccc2c1=O,695,-7.6% (inactive),-60.6% (inactive),203%,-0.332,-0.26,0.432,-9.53% (inactive),-0.473 (inactive),-0.000129 (inactive),0.00473 (inactive),inactive,2.04% (inactive),–,–,–,–,–
COC(=O)CSc1ncnc2c1sc1nc(-c3ccco3)c3c(c12)CC(C)(C)OC3,514,-12.6% (inactive),-71.6% (inactive),130%,-0.117,0.288,-0.223,9.91% (inactive),-0.364 (inactive),-2e-06 (inactive),0.00608 (inactive),inactive,-8.07% (inactive),–,–,–,–,–
Cc1ccc(-c2nnc(OCCN3CCOCC3)c3ccccc23)cc1,453,0.4% (inactive),-85.1% (inactive),167%,1.01,-0.803,-0.0262,4.37% (inactive),-0.463 (inactive),-2.6e-05 (inactive),0.00559 (inactive),inactive,30.5% (inactive),–,–,–,–,–
CCC(NC(=O)Nc1ccc(O)cc1)(C(F)(F)F)C(F)(F)F,709,-9.4% (inactive),18.3% (inactive),156%,-0.865,0.673,0.754,-3.95% (inactive),-0.448 (inactive),-3.4e-05 (inactive),0.00524 (inactive),inactive,2.89% (inactive),–,–,–,–,–
O=C1CCC(=O)N1CN(Cc1ccco1)CN1C(=O)CCC1=O,512,-4.8% (inactive),-33.2% (inactive),158%,2.24,-1.47,0.89,37.7% (inactive),-0.376 (inactive),-1.3e-05 (inactive),0.00674 (inactive),inactive,13.2% (inactive),–,–,–,–,–
CCOC(=O)C1/C(=N\O)CC(C)(O)C(C(=O)OCC)C1c1ccc(OC)c(OC)c1 (stereo unspecified),573,-0.9% (inactive),-36% (inactive),149%,0.422,-0.512,-0.582,1.98% (inactive),-0.416 (inactive),-5.9e-05 (inactive),0.0045 (inactive),inactive,1.71% (inactive),–,–,–,–,–
CC1(C)CC(=O)C2=C(C1)OC(N)=C(C#N)[C@@]21C(=O)N(CC(N)=O)c2ccccc21,375,-8% (inactive),-63.6% (inactive),114%,0.0987,0.575,-0.037,-3.95% (inactive),-0.464 (inactive),-2e-05 (inactive),0.00604 (inactive),inactive,-3.87% (inactive),–,–,–,–,–
CCCCCCn1c(SCCN2CCOCC2)nc2c1c(=O)[nH]c(=O)n2C,534,-16.2% (inactive),-9.8% (inactive),139%,0.497,0.889,0.83,13.4% (inactive),-0.409 (inactive),-4.3e-05 (inactive),0.00545 (inactive),inactive,27.5% (inactive),–,–,–,–,–
Cc1cccc(OCc2nc(C)cc(=O)[nH]2)c1,594,-7.7% (inactive),-84.7% (inactive),173%,2.18,0.349,-1.33,14% (inactive),-0.409 (inactive),-2.4e-05 (inactive),–,inactive,-4.66% (inactive),0.00552 (inactive),–,–,–,–
N#Cc1nc(-c2cccs2)oc1NCCN1CCOCC1,666,6.6% (inactive),-60.7% (inactive),146%,0.927,0.0167,-0.446,10.9% (inactive),-0.0476 (inactive),-2.5e-05 (inactive),0.00626 (inactive),inactive,6.5% (inactive),–,–,–,–,–
CC(NC(=O)NC(N)=O)(C(F)(F)F)C(F)(F)F,674,6.8% (inactive),-84.9% (inactive),109%,0.562,0.75,0.26,13.9% (inactive),-0.534 (inactive),-1.1e-05 (inactive),0.00493 (inactive),inactive,21.5% (inactive),–,–,–,–,–
CCN1CCc2c(C#N)c(NCc3ccccc3)nc(NCCO)c2C1,534,-12% (inactive),-113% (inactive),151%,0.614,-1.73,-1.03,-5.81% (inactive),-0.398 (inactive),-3.2e-05 (inactive),0.00361 (inactive),inactive,-0.503% (inactive),–,–,–,–,–
CCC(C(=O)Nc1ncn[nH]1)(C(F)(F)F)C(F)(F)F,692,5.8% (inactive),-106% (inactive),171%,0.655,0.101,-0.238,7.93% (inactive),-0.479 (inactive),-4.9e-05 (inactive),0.0062 (inactive),inactive,27.8% (inactive),–,–,–,–,–
CCN1CCc2c(C#N)c(N3CCOCC3)nc(NCCO)c2C1,566,-9.7% (inactive),-122% (inactive),151%,1.19,-1.68,-1.24,-9.53% (inactive),-0.456 (inactive),-9.7e-05 (inactive),0.0043 (inactive),inactive,-3.77% (inactive),–,–,–,–,–
CC(=O)OCC(=O)[C@@]1(O)CC[C@H]2[C@@H]3CCC4=CC(=O)CC[C@]4(C)[C@H]3C(=O)C[C@@]21C,–,–,-92.4% (inactive),97.4%,-1.29,-1.69,0.158,3.59% (inactive),-0.477 (inactive),-6.1e-05 (inactive),–,–,9.11% (inactive) and 28.9% (inactive),0.00575 (inactive),16.5% (inactive),99.5,3.98% (inactive),27.5% (inactive)
COc1ccc(-n2ccc(=O)c3c2CCCC3=O)cc1,538,-18% (inactive),-24.2% (inactive),175%,0.411,1.24,0.919,-3.97% (inactive),-0.383 (inactive),-5.1e-05 (inactive),0.00531 (inactive),inactive,-7.89% (inactive),–,–,–,–,–
CCN(CC)CC(=O)Nc1c(C)cccc1C,642 and 715,-6.5% (inactive) and -1% (inactive),-39.3% (inactive) and -82.5% (inactive),130% and 116%,-0.149 and 1.01,0.72 and -0.684,-0.101 and 0.844,15.3% (inactive) and 14.6% (inactive),-0.457 (inactive) and -0.466 (inactive),7.7e-06 (inactive) and -5.7e-05 (inactive),–,–,–,0.00536 (inactive) and 0.0061 (inactive),–,–,11.4% (inactive) and 10.3% (inactive),39.6% (inactive) and 42.7% (inactive)
Nc1nonc1C(=O)NCCN=Cc1cc(Cc2ccccc2)cc(Br)c1O,537,-4.9% (inactive),49.5% (inactive),156%,-0.875,1.06,0.686,-1.98% (inactive),-0.41 (inactive),-6.3e-05 (inactive),0.00522 (inactive),inactive,-5.78% (inactive),–,–,–,–,–
